Compound activity deposited in PubChem BioAssay by National Center for Advancing Translational Sciences (NCATS).
Shown is part of a subset that was picked to be rich in hits.
VACV Venus inh = vaccinia inhibition (Venus reporter). Vaccinia virus Venus reporter expression, fluorescence. Potency, µM (doses to about 36.5 µM), for the others: top-dose activity change, negative = inhibition, usual class: inhibitors. 330,000 compounds, 0.46% hits; calls by dose curve; tested in A549 cells; further: potency means the concentration at half of the fitted maximal effect; on the % scale 0 is the no-effect control and ±100 the full control effect; nearly all actives have a fitted effect of over 30% in size
LASV entry inh = blocks Lassa virus binding to or entry into cells. Lassa virus pseudotype entry inhibition, cell reporter. Potency, µM (series often up to 37.9 µM), without a hit: top-dose activity change, negative = inhibition, usual class: inhibitors. AID 540256. 300,000 compounds, 1.2% hits; calls by dose curve; tested in HEK293 cells; further: potency means the concentration at half of the fitted maximal effect; on the % scale 0 is the no-effect control and ±100 the full control effect; nearly all actives have a fitted effect of over 50% in size
Marburg entry inh = Marburg virus entry inhibition | 300,000 compounds, 1.8% hits | Potency, µM (highest dose often 37.8 µM), without a hit: top-dose activity change, negative = inhibition, actives largely listed as inhibitors | Marburg virus pseudotyped entry inhibition, cell reporter; calls by dose curve; tested in HEK293 cells; further: potency means the concentration at half of the fitted maximal effect; on the % scale 0 is the no-effect control and ±100 the full control effect
Shiga toxin inh = inhibitors of Shiga toxin in Vero cells; Vero cells, Shiga toxin protein synthesis inhibition reporter; inhibition, % at 38.7 µM; 290,000 compounds, 9.2% hits; AID 2315; in the data active means inhibition mostly above about 28%, no sharp cut-off; inactive means mostly below about 43%; further: 0% is about no effect
CHX counter = affects cycloheximide protein synthesis inhibition readout, counter-screen. cell reporter, cycloheximide protein synthesis inhibition counterscreen. max response, %. 300,000 compounds, 12% hits; in the data active means max response mostly above about 13%, no sharp cut-off; inactive means mostly below about 14%; further: read at 38.3 µM for the half of the compounds with a filed dose; 0% is about no effect
VACV mCherry inh = inhibitors of vaccinia virus infection (mCherry reporter signal); Vaccinia virus mCherry reporter infection, fluorescence; Potency, µM (doses to about 36.5 µM), inactives show top-dose activity change, negative = inhibition, most hits filed as inhibitors; 310,000 compounds, 0.63% hits; AID 720579; calls by dose curve; tested in A549 cells; further: potency means the concentration at half of the fitted maximal effect; on the % scale 0 is the no-effect control and ±100 the full control effect; nearly all actives have a fitted effect of over 35% in size
Active calls of the source: *; i = inactive; ? = inconclusive; . = not tested or not shown; [ ] = remark or other dose.

SMILES | VACV Venus inh | LASV entry inh | Marburg entry inh | Shiga toxin inh | CHX counter | VACV mCherry inh
Cc1cc(NC(=O)c2ccc(F)cc2)no1 | . | . | . | 91.0* | 33.2* | .
COc1cc(/C=N/n2cnnc2)ccc1OCCSc1ccc(C)cc1 | -20.7% | 15.8% | -1.8% | 33.5 | 21.6* | .
Cc1ccc(-c2cnc(-c3ccncc3)o2)cc1 | . | -17.2% | -0.2% | 95.2* | 33.2* | .
CCOc1ccccc1N(CC(=O)NC1CCCCC1)S(=O)(=O)c1ccc(C)cc1 | -17.2% | ? | 3.16µM* | -5.9 | 2.2 | -25.2%
O=C1CC(=O)Nc2cc(S(=O)(=O)Nc3cccc(Br)c3)ccc2N1 | -4.9% | 3.4%[46.1 µM] | . | . | . | -6.6%
COC(=O)/C(=C1/Oc2ccc(C(C)(C)C)cc2S1)C(F)(F)F | . | -1.0% | 2.0% | 9.7 | 50.1* | .
CC(NC(=O)/C=C/c1ccc(Br)cc1)c1ccccc1 (centres undefined) | -6.2% | 14.6µM* | ? | -13.4 | 1.0 | -20.0%
Cc1cc(C)c(S(=O)(=O)NCCS(=O)(=O)N2CCN(c3ccccc3)CC2)c(C)c1 | -16.4% | -23.6%[46.1 µM] | . | . | . | i
CCOC(=O)c1cnc2cc(-c3ccc(C)cc3)nn2c1C | -12.2% | . | . | . | . | -1.2%
COc1cc2c(NC3CCN(C)CC3)nc(N3CCCCC3)nc2cc1OCCOCCN1CCCC1 | 10µM* | . | . | . | . | ?
CN(C)c1ccc(Nc2ncnc3sc4c(c23)CCCC4)cc1 | -12.3% | -12.9%[46.1 µM] | . | . | . | ?
COc1cccc(N=Nc2ccc3cccnc3c2O)c1 | ? | . | . | 62.3* | 29.7* | ?
O=C(c1cc(COc2ccc(F)cc2F)on1)N1CCSCC1 | -9.5% | ? | ? | 85.1* | 57.6* | -1.3%
O=C(/C=C/c1ccccc1O)c1ccccc1 | -4.3% | 6.7%[46.1 µM] | 14.0%[46.1 µM] | . | . | i
O=C(Oc1ccc(/C=N/O)cc1)c1ccccc1 | . | 3.4% | 3.0% | 58.0 | 23.2* | .
Cc1ccc(Cn2ncc3c4sc(C)cc4n(C)c3c2=O)cc1 | . | . | . | -10.8 | 7.5 | .
Cc1cccc(C)c1Nc1c(-c2ccccn2)nc2ccccn12 | . | . | . | -13.0 | -3.1 | .
O=C(NCCc1ccc(Cl)cc1Cl)c1cncc(Br)c1 | . | . | . | 1.2 | -2.5 | .
CCCCNC(=O)NS(=O)(=O)c1ccc(CO)cc1 | . | . | . | -15.0 | -10.1 | .
CCN(CC)C1CCN(C(=O)c2cnn(-c3nccc(-c4ccco4)n3)c2C(C)C)C1 (centres undefined) | -3.6% | . | . | . | . | -10.6%
O=C(Cc1ccccc1)N/N=C/c1ccc(-c2ccc([N+](=O)[O-])cc2)o1 | -10.1% | -24.0% | 5.0% | -0.4 | 0.6 | -11.1%
Cc1cccc(-n2ncc3c(N4CCCC4)ncnc32)c1 | -7.6% | ? | ? | 85.5* | 32.5* | -17.8%
O=C(NCCC1CCCC1)c1cccs1 | . | . | . | 45.0* | 40.2* | .
CC(=O)Oc1cc2c(C(=O)NCc3ccncc3)c(C)oc2c2ccccc12 | -12.1% | . | . | 13.4 | 8.6* | ?
Cn1c(=O)[nH]c(=O)c2c1nc(Br)n2CCCSc1nc2ccccc2o1 | . | -17.8% | 8.2µM* | -2.3 | 9.5 | .
SMILES | VACV Venus inh | LASV entry inh | Marburg entry inh | Shiga toxin inh | CHX counter | VACV mCherry inh
COCC1CCCN(Cc2ccc3c(c2)CN(C(=O)c2cn4ccc(C)cc4n2)CCO3)C1 (centres undefined) | -0.5% | . | . | . | . | -8.0%
O=C(c1cc(COc2ccc(F)cc2Cl)on1)N1CCC(c2ccncc2)CC1 | -19.8% | ? | ? | 22.1 | 9.6 | -19.6%
Cc1cc(C)c2oc(-c3cccc(NC(=O)c4cc5ccccc5o4)c3)nc2c1 | 1.8% | 9.4%[46.1 µM] | . | . | . | 4.8%
O=C(Nc1ccc(Nc2ccccc2)cc1)c1ccc(Br)o1 | -18.2% | 15.7% | ? | 60.7* | 27.4* | -25.3%
COc1ccccc1C(=O)N=c1sc2c(C)ccc(OC)c2n1C | -8.5% | -21.5%[46.1 µM] | ? | 107.0* | 39.9* | -25.1%
Cc1cccc(NC(=O)C2C3CCCCC32)c1 (centres undefined) | . | . | . | 24.7* | 32.1* | .
Cc1c(C(=O)Oc2cccc3ccccc23)cnn1-c1ccccc1 | -9.7% | -0.8% | -2.1% | 151.2* | 45.4* | .
C=CCOc1c(Cl)cc(CNc2ccc(C)c(Cl)c2)cc1OC | . | . | -3.6% | -10.1 | -3.3 | .
CCCCCCCc1ccc(-c2ccc(O)cc2)nc1 | -11.5% | -6.2% | -2.6%[46.1 µM] | 80.7* | 30.7* | 2.4%
Cc1ccc2oc(-c3ccc(C)c(NC(=S)NC(=O)c4cccs4)c3)nc2c1 | . | . | . | 10.1* | 44.7* | .
CCc1ccc(Nc2nc(N)nc(CSc3nc4ccccc4s3)n2)cc1 | -13.9% | 14.3%[46.1 µM] | -29.1%[46.1 µM] | 49.1* | 29.0 | -24.0%
CC(C)c1ccc(C(=O)Nc2ccc(CN3CCOCC3)cc2)cc1 | -17.5% | -14.2%[46.1 µM] | ? | 54.5* | 23.4* | -13.6%
COc1cccc(-c2sc3ccccc3c2-c2ccc(OCCN3CCCC3)cc2)c1 | 12.6µM* | . | . | . | . | ?
CCCCn1c(O)c(C(CC)=Nc2ccc(OCC)cc2)c(=O)[nH]c1=O | . | 0.326µM* | -3.2% | -4.8 | -2.1 | .
COCc1nnc(NC(=O)c2cc3ccccc3o2)s1 | 4.4% | ? | ? | 58.1* | 17.5* | -13.7%
Cc1ccc(S(=O)(=O)Nc2cccc(-c3ccc(N4CCCCC4)nn3)c2)s1 | -21.4% | -12.0%[46.1 µM] | . | . | . | -12.0%
COc1ccccc1C1CN(CCNC(=O)c2sccc2Cl)Cc2ccccc2O1 (centres undefined) | 3.7% | . | . | . | . | -13.3%
CCOC(=O)C1=CCN(S(=O)(=O)c2ccc(F)cc2)C1c1ccc(Cl)c(Cl)c1 (centres undefined) | 12.6µM* | . | . | . | . | 7.94µM*
O=C(COC(=O)CCS(=O)(=O)c1ccccc1)NNC(=O)c1ccc([N+](=O)[O-])cc1 | -8.6% | . | . | . | . | -6.5%
COc1ccc(CCN2CCCC(CN(C)C(=O)c3cc(C)oc3C)C2)cc1 (centres undefined) | -14.5% | -5.6%[46.1 µM] | ? | 91.0* | 68.9* | -14.3%
C=CC[C@@H](CC(=O)OC(C)(C)C)C(=O)OC[C@H]1CCCN1C(=O)[C@@H](CC=C)CC(=O)NCCO | -13.6% | . | . | . | . | i
Cn1c(-c2ccccc2)cc(=O)cc1-c1ccccc1 | -6.0% | . | . | . | . | 2.8%
O=c1c(Cl)c(NS(=O)(=O)c2ccccc2)cnn1-c1ccccc1 | 5.7% | . | . | 14.4 | 1.0 | -10.6%
